The source of these data is PubChem BioAssay AID1985 (Southern Research Specialized Biocontainment Screening …, 2009).

Out of some 2,300 compounds screened, about 1,000 (43%) were called active. How the calls were made is not given here. The set was probably picked from earlier hits. Some of the results follow. Entries with a potency or affinity are not part of this list.

A short description of the experiment: PhoP regulon inhibitor project modified counter assay, GFP fluorescence readout, dose response (AID 1985). Conditions: S. Typhi, 4 h; series mostly up to 150 µM.
Take `COc1ccccc1Nc1cc(C(=O)NCc2cccnc2)c2ccccc2n1`: the molecule was classed as inactive.
As for `CCOc1ccc(NC(=S)Nc2cc(C)[nH]n2)cc1`, the entry is “inactive”; as for `COc1c(C(=O)N2CCCC2)ccc2ccccc12`, “inactive”.
Take `CC(C)(C)Nc1c2ccccc2nc2ccccc12`: the outcome was inactive.
As for `COc1ccc(Nc2c3c(nc4ccc(C)cc24)CCC3)cc1`, the entry is “inactive”.
As to `CC1CCN(C(=O)COc2ccc(Nc3ccccc3)cc2)CC1`, the molecule was classed as inactive.
As for `CCOC(=O)c1ccc(NC(=O)C2CCC(CNc3c(N4CCOCC4)c(=O)c3=O)CC2)cc1` (configuration not stated), the molecule was classed as inactive.
As for `CCCCNC(=O)CCC(=O)Nc1ccc2nc(N3CCC(C)CC3)cc(C)c2c1`, the entry is “inactive”; as for `COc1ccc(N=CC2=C(Nc3ccc(OC)cc3)c3c(C)nn(-c4ccccn4)c3CC2)cc1`, “inactive”.
Next, `CCO[C@H]1OC(C(=O)O)=C[C@@H](c2ccccc2)[C@@H]1CCCO`: “inactive”; `Clc1ccc2c(c1)C(N1CCNCC1)Cc1ccccc1S2` (configuration not stated): “inactive”.
Consider `O=C(NCc1ccco1)C1CCN(C(=O)c2cc3sccc3n2Cc2ccc(Cl)cc2)CC1`, for which the outcome was inactive.
For `Cc1ccc2nc(/C(C#N)=C\c3ccc(N4CCCCC4)c([N+](=O)[O-])c3)[nH]c2c1`, the molecule was classed as inactive.
Next, `C#CCOCCOCCOCCNc1nc(N2CCN(C(=O)CCCCCCCCCCNC(=O)[C@H](CCCCN)n3cc(CCO)nn3)CC2)nc(N2CCN(C(=O)CCCCCCCCCCNC(=O)[C@H](CCCCN)n3cc(CCO)nn3)CC2)n1`: “inactive”; `CCOC(=O)c1cc(-c2ccncc2)nc2c1c(C)nn2-c1ccccn1`: “inactive”; `CN(C)/C=N/c1ncc(C(=O)c2ccc(Cl)cc2)s1`: “inactive”.
As for `Nc1nn2cc(-c3ccccc3)nc2c2ccccc12`, the result was inactive.
Next, `Nc1nc2ccccc2cc1-c1cccs1`: “inactive”; `Cc1ccc(C)c(Nc2cc(C)nc3ccccc23)c1`: “inactive”.
Next, `Nc1ccc(N=Nc2ccccc2)c(N)n1`: “inactive”; `Cc1cc(-c2nc3ccccc3o2)c2ccccc2n1`: “inactive”; `CCCN(C(=O)CSc1nc2ccccc2n1CC)C1CCS(=O)(=O)C1` (configuration not stated): “inactive”.
For the molecule `CCOc1ccc(-c2ccc(SCC(=O)N3CCOCC3)nn2)cc1`, the molecule was called inactive.
As for `CCCCc1cc(=O)oc2cc(C)cc(OCC(=O)NCC3CCC(C(=O)O)CC3)c12` (configuration not stated), the entry is “inactive”; as for `Clc1ccc2c(c1)c1cc(Cl)ccc1n2CN1CCOCC1`, “inactive”.
As for `CC(C)C(NC(=O)c1ccc(Cl)cc1)C(=O)NCC1CCCO1` (configuration not stated), the entry is “inactive”; as for `Cc1ccc(N(CC(=O)Nc2c(C)n(C)n(-c3ccccc3)c2=O)S(C)(=O)=O)cc1C`, “inactive”.
As for `OCC[C@H]1C[C@H](O)[C@@H](O)[C@@]2(Cc3ccccc3CO2)O1`, the entry is “inactive”; as for `O=C(NC1(C(F)(F)F)C(=O)Nc2c1c(=O)[nH]c(=O)n2-c1ccccc1)c1ccncc1` (configuration not stated), “inactive”; as for `Cc1ccn2cc(-c3ccc4c(c3)NC(=O)CO4)nc2c1`, “inactive”.
In the case of `Cc1csc2ncc(C(=O)Nc3ccon3)c(=O)n12`, the result was inactive.
As for `Cc1ccc(NNS(=O)(=O)c2ccc(C)cc2)cc1`, the molecule was classed as inactive.
Consider `Cc1cccc(NC(=O)C2CCCN2S(=O)(=O)c2ccc3c(c2)n(C)c(=O)c(=O)n3C)c1` (configuration not stated), for which the call was inactive.
As for `Cc1cccc(NCN2C(=O)c3ccccc3C2=O)c1`, the entry is “inactive”; as for `CC(=O)Nc1ccc(S(=O)(=O)Nc2nc3ccccc3nc2Nc2cccc(S(N)(=O)=O)c2)cc1`, “inactive”; as for `CCOc1ccccc1NC(=O)NS(=O)(=O)c1ccc(C)cc1`, “inactive”.
As to `Cc1cc(C)c(S(=O)(=O)Nc2cccnc2)c(C)c1`, the outcome was inactive.
In the case of `CC(C)NC(=O)Nc1ccc(Br)cc1Cl`, the call was inactive.
Turning to `CC1CC(C)CN(C(=O)c2ccc(NC(=O)c3ccc(=O)[nH]c3)cc2)C1` (configuration not stated), the result was inactive.
As for `COCCNC(=O)CN(C(=O)CCC(=O)Nc1ccccn1)c1ccc(F)c(Cl)c1`, the call was inactive.
In the case of `O=C(OCCCN1C(=O)c2ccccc2C1=O)c1ccco1`, the molecule was called inactive.
As for `O=C(NCCOc1ccccc1)c1ncn[nH]1`, the entry is “inactive”; as for `CC(C)CCNC(=O)c1cc2c(s1)-c1ccccc1S(=O)(=O)C2`, “inactive”.
Regarding `CN1CCc2c(sc3c2C(=O)NC(c2ccc4c(c2)OCO4)N3)C1` (configuration not stated), the call was inactive.
In the case of `NS(=O)(=O)c1ccc(CNc2ccc3ccccc3n2)cc1`, the outcome was inactive.
For `CCOC(=O)C1CCN(C(=O)CCc2nc3ccccc3[nH]2)CC1`, the call was inactive.
As for `O=C(CSc1ccccc1)N1CCC(N2CCC(C(=O)N3CCCC3)CC2)CC1`, the entry is “inactive”; as for `Cc1c(CC(=O)N2CCC(C(N)=O)CC2)c(=O)oc2cc3c(cc12)CCC1(CCCCC1)O3`, “inactive”; as for `C#CCOCCOCCOCCNc1nc(N2CCN(C(=O)CCCCCCCCCCNC(=O)Cn3cc(CCCCCN)nn3)CC2)nc(N2CCN(C(=O)CCCCCCCCCCNC(=O)[C@@H]([C@H](C)O)n3cc(C)nn3)CC2)n1`, “inactive”.
Consider `Cc1nc2ccccn2c1/C(O)=C1\C(=O)C(=O)N(CCN2CCOCC2)C1c1cccnc1` (configuration not stated), for which the result was inactive.
As for `CCOC(=O)c1ccc(N2Cc3ccccc3C2=NC(=O)c2cccc([N+](=O)[O-])c2)cc1`, the entry is “inactive”; as for `COc1cccc(/C=C/C(=O)c2cccc([N+](=O)[O-])c2)c1OC`, “inactive”; as for `CC(C(=O)c1ccc2ccccc2c1)N1CCCCC1` (configuration not stated), “inactive”.
Regarding `COc1ccccc1C(=O)Nc1nnc(-c2ccc(Cl)cc2)o1`, the molecule was classed as inactive.
As to `O=C(Nc1nnc(-c2cccs2)o1)c1cccc(C(F)(F)F)c1`, the molecule was called inactive.
As for `CCC(=O)Nc1nnc(-c2ccco2)o1`, the entry is “inactive”; as for `O=C(Nc1nnc(-c2cccs2)o1)c1cccc(F)c1`, “inactive”.
Regarding `C=CCn1c(O)c(N=NC(=O)c2cccnc2)c2cc(Br)ccc21`, the molecule was called inactive.
Next, `O=C(N/N=C/c1cccc(OCc2ccccc2)c1)c1cccs1`: “inactive”; `NC1=NC(c2cccc(O)c2)n2c(nc3ccccc32)N1` (configuration not stated): “inactive”.
Next, `CCOC(=O)c1ccccc1-n1c(C)cc(C2N=C(N)Nc3nc4ccccc4n32)c1C` (configuration not stated): “inactive”; `Cc1cc(C)c(S(=O)(=O)Nc2ccccc2C(=O)OCC(=O)NCc2ccccc2)c(C)c1`: “inactive”.
Regarding `NC(=O)c1ccsc1NC(=O)c1ccc2c(c1)CCCC2`, the molecule was called inactive.
`COc1ccc(N2CCN(c3cc(C)c4ccc(O)cc4n3)CC2)cc1`: the outcome was inactive.
As for `CCOC(=O)C(CC)Sc1ccc2nnc(-c3cccnc3)n2n1` (configuration not stated), the entry is “inactive”.
Next, `COc1ccc(OC)c(C2=NO[C@@H]3C(=O)N(c4cc(Cl)ccc4OC)C(=O)[C@H]23)c1`: “inactive”; `Fc1cccc(NC(=S)NCc2ccc(Cl)cc2)c1`: “inactive”.
